Holding throughout (assay): DAPPL (digital affinity profiling via proximity ligation, sequencing); 10 mM Tris-HCl pH 7.5, 50 mM NaCl, 1 mM DTT, 4% glycerol, room temperature, 30 min; GST-TFs on glutathione beads, 16-mer random dsDNA library, 0.1% formaldehyde crosslink after washing; high values mean tight binding
Common to all, as to details: protein: recombinant; tags: N-terminal GST; dsDNA, one strand shown

One assay concerns the target T1, ELK4 (Homo sapiens, UniProt P28324-2 1-405).
T1 sequence: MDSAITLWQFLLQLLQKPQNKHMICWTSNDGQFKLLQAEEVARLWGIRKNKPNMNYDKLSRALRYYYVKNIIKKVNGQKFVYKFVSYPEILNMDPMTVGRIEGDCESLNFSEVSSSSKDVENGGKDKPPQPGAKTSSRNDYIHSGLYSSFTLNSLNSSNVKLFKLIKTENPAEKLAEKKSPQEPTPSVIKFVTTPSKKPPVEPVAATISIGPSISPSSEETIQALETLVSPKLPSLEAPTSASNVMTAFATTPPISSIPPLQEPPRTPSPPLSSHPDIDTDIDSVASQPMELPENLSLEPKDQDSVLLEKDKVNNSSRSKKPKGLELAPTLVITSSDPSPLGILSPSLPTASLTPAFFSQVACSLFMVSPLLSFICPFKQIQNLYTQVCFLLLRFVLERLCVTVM
A digest of the protocol: (§1)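 Each value of binding signal is a hexamer's read frequency for a factor divided by the same hexamer's frequency in the tag-only sample. Barcoded, bead-captured GST fusions of human transcription factors made in yeast were pooled with that sample and incubated with 200 nmole of a random double-stranded 16-mer DNA library in Tris/NaCl/DTT/glycerol buffer at room temperature for 30 min. Washing, 0.1% formaldehyde crosslinking, proximity ligation, PCR and Illumina NextSeq500 sequencing followed.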

In a further assay the target is T2, ELF3 (Homo sapiens, UniProt P78545 1-371).
T2 sequence: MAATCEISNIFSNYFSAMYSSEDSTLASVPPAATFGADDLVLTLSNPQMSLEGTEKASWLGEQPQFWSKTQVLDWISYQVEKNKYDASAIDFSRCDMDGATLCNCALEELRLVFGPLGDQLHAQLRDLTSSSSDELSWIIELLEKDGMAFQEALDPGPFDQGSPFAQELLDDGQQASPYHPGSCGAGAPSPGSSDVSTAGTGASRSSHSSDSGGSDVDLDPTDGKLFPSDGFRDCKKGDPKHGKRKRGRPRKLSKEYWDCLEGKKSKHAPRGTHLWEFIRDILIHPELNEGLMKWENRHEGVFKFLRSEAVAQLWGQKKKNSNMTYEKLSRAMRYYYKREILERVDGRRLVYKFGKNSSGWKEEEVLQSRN
In outline:
as §1

Another assay has as its target ETV1 (Homo sapiens, UniProt P50549 1-477). In outline: as §1
For a further assay, the target named is T3, ERF (Homo sapiens, UniProt P50548 1-548).
T3 sequence: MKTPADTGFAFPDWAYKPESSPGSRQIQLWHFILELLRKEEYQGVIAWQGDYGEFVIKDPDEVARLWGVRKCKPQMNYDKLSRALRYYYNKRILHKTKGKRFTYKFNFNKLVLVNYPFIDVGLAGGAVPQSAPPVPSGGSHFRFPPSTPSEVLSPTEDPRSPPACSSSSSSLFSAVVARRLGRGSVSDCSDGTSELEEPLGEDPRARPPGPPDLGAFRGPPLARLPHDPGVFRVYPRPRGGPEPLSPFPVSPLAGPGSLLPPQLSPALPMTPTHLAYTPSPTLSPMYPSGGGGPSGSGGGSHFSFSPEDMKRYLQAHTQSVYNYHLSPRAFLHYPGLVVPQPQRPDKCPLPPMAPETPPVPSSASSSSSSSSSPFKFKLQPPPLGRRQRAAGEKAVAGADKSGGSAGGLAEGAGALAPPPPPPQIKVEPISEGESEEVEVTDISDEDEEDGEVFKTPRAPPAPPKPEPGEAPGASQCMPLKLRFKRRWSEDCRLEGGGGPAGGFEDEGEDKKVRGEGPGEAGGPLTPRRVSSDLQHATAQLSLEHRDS
In outline: as §1

A further assay deals with T4, ETV3L (Homo sapiens, UniProt Q6ZN32 1-361).
T4 sequence: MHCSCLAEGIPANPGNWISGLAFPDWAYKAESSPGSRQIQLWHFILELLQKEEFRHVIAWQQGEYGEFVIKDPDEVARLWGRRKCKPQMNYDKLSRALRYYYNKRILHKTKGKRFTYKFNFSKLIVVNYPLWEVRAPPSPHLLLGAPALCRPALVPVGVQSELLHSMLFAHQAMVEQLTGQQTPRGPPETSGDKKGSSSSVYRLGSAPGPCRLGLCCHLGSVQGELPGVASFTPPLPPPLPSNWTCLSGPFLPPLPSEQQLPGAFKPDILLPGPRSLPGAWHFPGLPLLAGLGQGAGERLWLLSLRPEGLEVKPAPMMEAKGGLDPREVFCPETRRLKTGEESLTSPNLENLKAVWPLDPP
In outline:
as §1

The next assay addresses T5, ETS2 (Homo sapiens, UniProt P15036 1-469).
T5 sequence: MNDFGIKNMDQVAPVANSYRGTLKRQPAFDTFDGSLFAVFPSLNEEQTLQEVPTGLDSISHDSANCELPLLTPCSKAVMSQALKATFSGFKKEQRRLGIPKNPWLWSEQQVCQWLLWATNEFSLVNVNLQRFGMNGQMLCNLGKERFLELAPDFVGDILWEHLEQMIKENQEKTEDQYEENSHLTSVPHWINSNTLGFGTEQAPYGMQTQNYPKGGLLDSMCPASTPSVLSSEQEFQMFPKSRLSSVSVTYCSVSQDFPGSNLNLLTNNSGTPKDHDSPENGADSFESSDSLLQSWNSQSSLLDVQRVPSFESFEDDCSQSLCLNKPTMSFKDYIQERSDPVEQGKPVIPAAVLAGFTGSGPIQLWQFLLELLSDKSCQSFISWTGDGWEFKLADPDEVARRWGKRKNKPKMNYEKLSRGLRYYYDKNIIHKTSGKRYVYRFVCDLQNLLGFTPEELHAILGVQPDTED
In outline:
as §1

Another assay concerns the target T6, ETV7 (Homo sapiens, UniProt Q9Y603 1-341).
T6 sequence: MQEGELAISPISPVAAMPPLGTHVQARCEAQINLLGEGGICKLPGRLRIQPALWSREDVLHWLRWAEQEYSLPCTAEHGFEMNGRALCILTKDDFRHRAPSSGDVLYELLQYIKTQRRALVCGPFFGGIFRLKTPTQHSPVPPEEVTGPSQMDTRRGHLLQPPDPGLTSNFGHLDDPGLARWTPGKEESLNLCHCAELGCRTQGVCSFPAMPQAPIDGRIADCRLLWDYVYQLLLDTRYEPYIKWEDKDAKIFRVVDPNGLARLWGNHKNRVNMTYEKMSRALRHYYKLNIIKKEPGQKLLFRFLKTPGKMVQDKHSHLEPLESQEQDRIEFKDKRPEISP
A digest of the protocol:
as §1

In the next assay the target is T7, ELF5 (Homo sapiens, UniProt Q9UKW6-2 1-255).
T7 sequence: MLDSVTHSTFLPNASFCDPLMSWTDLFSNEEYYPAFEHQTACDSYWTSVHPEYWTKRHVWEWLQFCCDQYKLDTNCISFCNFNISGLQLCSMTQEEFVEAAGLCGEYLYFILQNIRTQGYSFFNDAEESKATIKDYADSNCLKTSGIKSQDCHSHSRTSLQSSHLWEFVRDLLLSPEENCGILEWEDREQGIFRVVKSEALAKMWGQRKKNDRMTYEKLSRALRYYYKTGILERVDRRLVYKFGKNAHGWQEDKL
In outline: as §1

A further assay deals with T8, ETV3 (Homo sapiens, UniProt P41162-2 1-143).
T8 sequence: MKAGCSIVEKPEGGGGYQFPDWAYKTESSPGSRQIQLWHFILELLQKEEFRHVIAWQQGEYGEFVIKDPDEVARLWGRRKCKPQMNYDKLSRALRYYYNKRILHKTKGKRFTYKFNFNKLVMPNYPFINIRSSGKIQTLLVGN
In outline: as §1

In a further assay the target is ETV6 (Homo sapiens, UniProt P41212 1-452). In outline:
as §1

Sequence of ETV6 (P41212 whole entry): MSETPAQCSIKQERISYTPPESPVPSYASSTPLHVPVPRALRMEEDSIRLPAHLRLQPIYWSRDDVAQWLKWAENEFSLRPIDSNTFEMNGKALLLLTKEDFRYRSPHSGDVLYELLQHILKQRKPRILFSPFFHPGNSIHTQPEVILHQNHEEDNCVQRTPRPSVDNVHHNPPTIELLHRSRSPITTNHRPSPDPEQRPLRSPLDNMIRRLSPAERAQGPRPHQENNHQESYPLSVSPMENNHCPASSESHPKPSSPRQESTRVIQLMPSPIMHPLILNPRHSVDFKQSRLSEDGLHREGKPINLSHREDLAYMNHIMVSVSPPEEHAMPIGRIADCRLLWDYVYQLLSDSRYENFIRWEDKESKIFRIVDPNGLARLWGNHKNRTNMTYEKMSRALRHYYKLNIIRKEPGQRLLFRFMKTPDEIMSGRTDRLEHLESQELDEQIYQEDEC
Sequence of ETV1 (P50549 whole entry): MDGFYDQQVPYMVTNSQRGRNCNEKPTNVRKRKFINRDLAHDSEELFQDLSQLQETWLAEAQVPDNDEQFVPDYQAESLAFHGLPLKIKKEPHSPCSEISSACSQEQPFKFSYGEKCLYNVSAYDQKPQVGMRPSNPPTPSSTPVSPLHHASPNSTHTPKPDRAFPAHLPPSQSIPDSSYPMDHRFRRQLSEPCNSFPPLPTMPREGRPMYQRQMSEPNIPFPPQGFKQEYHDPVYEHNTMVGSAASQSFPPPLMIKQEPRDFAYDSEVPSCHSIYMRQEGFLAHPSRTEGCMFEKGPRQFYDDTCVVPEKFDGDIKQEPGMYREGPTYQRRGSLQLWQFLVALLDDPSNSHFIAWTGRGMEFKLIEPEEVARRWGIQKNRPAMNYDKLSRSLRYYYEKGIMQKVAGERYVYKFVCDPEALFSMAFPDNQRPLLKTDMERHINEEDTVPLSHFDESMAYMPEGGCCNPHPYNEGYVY

Consider GTTTGC, for which the binding signal was 1.17 fold enrichment (6-mer frequency, TF over GST control) in the assay with ELK4; 1.23 fold enrichment (6-mer frequency, TF over GST control) in the assay with ELF3; 1.14 fold enrichment (6-mer frequency, TF over GST control) with ETV1; 1.1 fold enrichment (6-mer frequency, TF over GST control) with ERF; 1.05 fold enrichment (6-mer frequency, TF over GST control) with ETV3L; 1.08 fold enrichment (6-mer frequency, TF over GST control) with ETS2. Also, the binding signal with ETV7 was 1.01 fold enrichment (6-mer frequency, TF over GST control); with ELF5, 1.07 fold enrichment (6-mer frequency, TF over GST control); with ETV3, 1.1 fold enrichment (6-mer frequency, TF over GST control); with ETV6 it was 1.02 fold enrichment (6-mer frequency, TF over GST control).
